This note sets out measurements from PubChem BioAssay (EPA / NIEHS).

Read-out in test [1]: Pselectin, SELP (gene 6403)
As to the kind of experiment: BSK_4H_Pselectin: BioMAP Diversity Plus: 4H Assay for Pselectin Biomarker Activity (AID 2283026). The note with it: primary human endothelial cells (HUVEC); actives raise or lower the signal. In short, it runs like this:
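ELISA of surface P-selectin on HUVEC, 24 h after dosing, with parallel SRB staining (0.1% after 10% TCA fixation, 560 nm) for overt cytotoxicity. Activity fitted in both directions relative to DMSO.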

Test [2] is described as follows: BSK_4H_SRB: Viability Assessment in the BioMAP Diversity Plus: 4H Assay (AID 2283027).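 Also: cells exposed to compound for 24 h before staining.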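 As to AC50: curves fitted both ways versus DMSO so AC50 may be loss or gain.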 As to conditions: primary human endothelial cells (HUVEC). In short, it runs like this:
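HUVEC, 24 h post-dose; 10% TCA fix, 0.1% SRB stain, A560 nm. Total protein = overt cytotoxicity, parallel to biomarker read. Bidirectional fit vs DMSO baseline.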

Test [3] can be described thus: BSK_BE3C_SRB: Viability Assessment in the BioMAP Diversity Plus: BE3C Assay (AID 2283028). As to conditions: primary human bronchial epithelial cells. In short, it runs like this: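 Cells (human bronchial epithelial, primary) are treated with chemicals, and after 24 h the parallel cultures are fixed in 10% TCA. These are then stained with 0.1% SRB and read at 560 nm. Gain or loss of signal is fitted relative to DMSO.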

Read-out in test [4]: Thrombomodulin, THBD (gene 7056)
As to the kind of experiment: BSK_3C_Thrombomodulin: BioMAP Diversity Plus: 3C Assay for Thrombomodulin Biomarker Activity (AID 2283029). The note with it: primary human endothelial cells (HUVEC); actives raise or lower the signal. In short, it runs like this:
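ELISA measurement of thrombomodulin on HUVEC surface 24 h after chemical dosing; activity fitted in both directions relative to DMSO vehicle.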

Read-out in test [5]: Urokinase-type plasminogen activator receptor (uPAR), PLAUR (gene 5329)
Nature of the test: BSK_4H_uPAR: BioMAP Diversity Plus: 4H Assay for Urokinase-type plasminogen activator receptor (uPAR) Biomarker Activity (AID 2283030). As to conditions: primary human endothelial cells (HUVEC); actives raise or lower the signal. In short, it runs like this: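 Cell-surface uPAR ELISA signal, measured 24 h after dosing human umbilical vein endothelial cells, was analyzed with bidirectional fitting relative to DMSO. Parallel SRB staining of total protein tracked overt cytotoxicity.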

Read-out in test [6]: Vascular endothelial growth factor receptor 2 (Homo sapiens) (UniProt P35968)
As to the kind of experiment: BSK_4H_VEGFRII: BioMAP Diversity Plus: 4H Assay for Vascular endothelial growth factor receptor 2 (VEGFR2) Biomarker Activity (AID 2283031).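 As to AC50: cell-surface VEGFR2 protein level quantified by ELISA.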 As to conditions: primary human endothelial cells (HUVEC); actives raise or lower the signal. In short, it runs like this: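 ELISA read-out of VEGFRII in primary human umbilical vein endothelium, taken 24 h after chemical treatment. Responses are expressed relative to DMSO, with bidirectional fitting.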

Read-out in test [7]: Vascular cell adhesion molecule 1 (VCAM1), VCAM1 (gene 7412)
Nature of the test: BSK_4H_VCAM1: BioMAP Diversity Plus: 4H Assay for Vascular cell adhesion molecule 1 (VCAM1) Biomarker Activity (AID 2283033).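 As to outcome: cell-surface VCAM-1 protein measured by ELISA.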 The note with it: primary human endothelial cells (HUVEC); actives raise or lower the signal. An outline of the steps:
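VCAM-1 ELISA read 24 h after chemical dosing of HUVEC in the BioMAP 4H system, with gain or loss of signal fitted relative to DMSO. Parallel SRB staining (560 nm) checked overt cytotoxicity.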

Read-out in test [8]: Interferon-gamma inducible Protein 10 (IP10), CXCL10 (gene 3627)
As to the kind of experiment: BSK_BE3C_IP10: BioMAP Diversity Plus: BE3C Assay for Interferon-gamma inducible Protein 10 (IP10) Biomarker Activity (AID 2283034). As to conditions: primary human bronchial epithelial cells; actives raise or lower the signal. An outline of the steps:
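IP-10 quantified by ELISA in human primary bronchial epithelial cell cultures at 24 hours post-dosing. Gain or loss of signal fitted relative to DMSO; parallel SRB staining assessed overt cytotoxicity.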

Read-out in test [9]: Monokine induced gamma interferon (MIG), CXCL9 (gene 4283)
Nature of the test: BSK_BE3C_MIG: BioMAP Diversity Plus: BE3C Assay for Monokine induced gamma interferon (MIG) Biomarker Activity (AID 2283035). As to conditions: primary human bronchial epithelial cells; actives raise or lower the signal. An outline of the steps: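 Dose cells (human primary bronchial epithelial), incubate 24 h, quantify MIG by ELISA, then fit concentration–response in both directions relative to DMSO control.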

Read-out in test [10]: Plasminogen activator inhibitor-1 (PAI1), SERPINE1 (gene 5054)
Nature of the test: BSK_BE3C_PAI1: BioMAP Diversity Plus: BE3C Assay for Plasminogen activator inhibitor-1 (PAI1) Biomarker Activity (AID 2283037). The note with it: primary human bronchial epithelial cells; actives raise or lower the signal. An outline of the steps: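 PAI-1 was measured by ELISA in human primary bronchial epithelial cultures 24 h after chemical dosing, with cytotoxicity checked by SRB total-protein staining in parallel cultures. Activity was fitted in both directions relative to DMSO.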

Read-out in test [11]: Urokinase-type plasminogen activator receptor (uPAR), PLAUR (gene 5329)
As to the kind of experiment: BSK_BE3C_uPAR: BioMAP Diversity Plus: BE3C Assay for Urokinase-type plasminogen activator receptor (uPAR) Biomarker Activity (AID 2283039).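 As to outcome: cells exposed to compound for one day before measurement.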 As to conditions: primary human bronchial epithelial cells; actives raise or lower the signal. In short, it runs like this: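 uPAR levels were measured by ELISA after 24 h compound treatment of primary human bronchial epithelial cells, fitted in both directions relative to DMSO. Parallel SRB staining served as the cytotoxicity read-out.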

Read-out in test [12]: Interleukin-6 (IL6), IL6 (gene 3569)
As to the kind of experiment: BSK_CASM3C_IL6: BioMAP Diversity Plus: CASM3C Assay for Interleukin-6 (IL6) Biomarker Activity for (AID 2283040). The note with it: primary human coronary artery smooth muscle cells; actives raise or lower the signal.

Read-out in test [13]: Tissue plasminogen activator (tPA), PLAT (gene 5327)
As to the kind of experiment: BSK_BE3C_tPA: BioMAP Diversity Plus: BE3C Assay for Tissue plasminogen activator (tPA) Biomarker Activity (AID 2283041).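 Also: tPA level quantified by ELISA one day after compound addition.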 The note with it: primary human bronchial epithelial cells; actives raise or lower the signal. In short, it runs like this:
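tPA measured by ELISA 24 h after dosing human primary bronchial epithelial cells (BE3C system). Changes in either direction were fitted against DMSO. Parallel cultures were stained with SRB to flag overt cytotoxicity.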

Read-out in test [14]: Interleukin-8 (IL8), CXCL8 (gene 3576)
Nature of the test: BSK_CASM3C_IL8: BioMAP Diversity Plus: CASM3C Assay for Interleukin-8 (IL8) Biomarker Activity (AID 2283042).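 Also: IL-8 protein level quantified by ELISA.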 As to conditions: primary human coronary artery smooth muscle cells; actives raise or lower the signal.

Read-out in test [15]: Human Leukocyte Antigen - DR isotype (HLADR), HLA-DRA (gene 3122)
As to the kind of experiment: BSK_CASM3C_HLADR: BioMAP Diversity Plus: CASM3C Assay for Human Leukocyte Antigen - DR isotype (HLADR) Biomarker Activity (AID 2283043).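 Also: cell-surface HLA-DR protein level quantified by ELISA.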 As to conditions: primary human coronary artery smooth muscle cells; actives raise or lower the signal.

Read-out in test [16]: Macrophage colony-stimulating factor (MCSF), CSF1 (gene 1435)
Nature of the test: BSK_CASM3C_MCSF: BioMAP Diversity Plus: CASM3C Assay for Macrophage colony-stimulating factor (MCSF) Biomarker Activity (AID 2283044).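 Also: M-CSF protein amount quantified by ELISA after 24 h exposure.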 As to conditions: primary human coronary artery smooth muscle cells; actives raise or lower the signal.

Read-out in test [17]: Monocyte Chemoattractant Protein-1 (MCP1), CCL2 (gene 6347)
As to the kind of experiment: BSK_CASM3C_MCP1: BioMAP Diversity Plus: CASM3C Assay for Monocyte Chemoattractant Protein-1 (MCP1) Biomarker Activity (AID 2283046).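 Also: MCP-1 level quantified by ELISA 24 h after dosing.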 The note with it: primary human coronary artery smooth muscle cells; actives raise or lower the signal.

The nature of test [18]: BSK_CASM3C_Proliferation: Cell Proliferation Assessment in the BioMAP Diversity Plus: CASM3C Assay (AID 2283047).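 Also: sulforhodamine B total protein stain as relative cell number at 560 nm; sub-confluent cells exposed 48 h before staining; fitted both ways against DMSO so gain or loss of cell number.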 As to conditions: primary human coronary artery smooth muscle cells.
Read-out in test [19]: Monokine induced gamma interferon (MIG), CXCL9 (gene 4283)
As to the kind of experiment: BSK_CASM3C_MIG: BioMAP Diversity Plus: CASM3C Assay for Monokine induced gamma interferon (MIG) Biomarker Activity (AID 2283048).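 Also: MIG protein level measured by ELISA.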 The note with it: primary human coronary artery smooth muscle cells; actives raise or lower the signal.

Read-out in test [20]: serum amyloid A (SAA), SAA1 (gene 6288)
Nature of the test: BSK_CASM3C_SAA: BioMAP Diversity Plus: CASM3C Assay for serum amyloid A (SAA) Biomarker Activity (AID 2283049).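 Also: SAA protein level quantified by ELISA.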 As to conditions: primary human coronary artery smooth muscle cells; actives raise or lower the signal.

Activity calls are given as the source filed them. The calls were made as follows: active = hit-call score of the fitted dose curve at least 0.9, where 1 is the maximum; inactive = score below 0.9.

In the case of `CC(C)CCCCCCCOC(=O)c1ccccc1C(=O)OCCCCCCCC(C)C`, the outcome in test [1], in test [2], in [3], in [4], in [5] and in test [6] was inactive. Also, the result in test [7], in test [8], in test [9], in [10], in [11] and in [12] was inactive. For the same molecule, the outcome in [13], in test [14], in test [15], in test [16], in [17] and in [18] was inactive. For the same molecule, the outcome in test [19] and in [20] was inactive.

As usually defined, the AC50 is the concentration at which the activity in the assay is half-maximal. For the molecule `CC(=O)/C=C/c1ccccc1`, the outcome in [1], in test [2], in [3], in [4], in test [5] and in test [6] was inactive. Moreover, the outcome in test [7], in [8], in [9], in [10], in test [11] and in [12] was inactive. Further, the result in test [13], in test [14], in test [15], in test [16], in [18] and in test [19] was inactive. For the same molecule, the result in test [20] was inactive. Also, the AC50 in [17] was 0.104 µM (active).

On to `O=C1C(Cl)=C(Cl)C(=O)C(Cl)=C1Cl`, for which the half-maximal activity concentration (AC50) was 12.8 µM (active) in test [1]; 11.9 µM (active) in [2]; 5.02 µM (active) in test [4]; 31.9 µM (active) in [5]; 34.3 µM (active) in test [6]; 13.5 µM (active) in test [7]. The AC50 in [8] is 33.2 µM (active); in [9], 35.6 µM (active); in test [10], 20 µM (active); in test [11] it was 29.2 µM (active); in test [12] it was 20 µM (active); in test [15] it was 14.4 µM (active). The AC50 in [16] is 20 µM (active); in test [17] it was 20 µM (active); in test [18], 5.78 µM (active); in [19] it was 29.1 µM (active); in test [20] it was 20 µM (active). For the same molecule, the outcome in [3], in [13] and in [14] was inactive.

In the case of `O=[N+]([O-])O`, the outcome in test [1], in test [2], in test [3], in [4], in test [5] and in test [6] was inactive. For the same molecule, the outcome in [7], in test [8], in test [9], in test [10], in [11] and in [12] was inactive. In addition, the result in test [13], in test [14], in test [15], in test [16], in test [17] and in test [18] was inactive. The result in [19] and in [20] was inactive.
